32 compounds from PubChem BioAssay (NCATS) can be followed below.

Where “and” joins values, the source holds several entries; their conditions need not be identical. Identical values can stand only once. Results filed as inconclusive are left out. Entries that show only a call come without a potency. Calls of active or inactive are those of the source. The call rests on the fitted dose curve; in most records, active means well fitted curve in the direction sought with a large enough effect; inconclusive means small, poorly fitted or top-dose-only effect, or another doubt; inactive means no such curve, though single readings can be large; an effect the other way counts as inactive or inconclusive.

In experiment [1] the test system is Zika virus NS2B-NS3 protease (unlinked). The experiment is described as follows: Optimization of GU AMC qHTS for Zika virus inhibitors: Unlinked NS2B-NS3 protease assay (AID 1347151). Further: nearly all actives have a fitted effect of over 80% in size. Further: potency means the concentration at half of the fitted maximal effect. A digest of the protocol:
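Noncovalent NS2B hydrophilic domain–NS3 protease complex (25 nM final) in 10 mM Tris-HCl pH 8.0, 0.01% Tween 20; AMC substrate, room temperature 15 min (~20% conversion); fluorescence change normalized, 4-parameter Hill fit.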

Experiment [2] has as its system Zika virus NS2B-NS3 protease. The experiment is described as follows: Primary screen GU AMC qHTS for Zika virus inhibitors (AID 1347154). Further: nearly all actives have a fitted effect of over 70% in size. Further: potency means the concentration at half of the fitted maximal effect. A digest of the protocol: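 Unlinked Zika NS2B hydrophilic domain–NS3 protease complex at 25 nM in 10 mM Tris-HCl pH 8.0, 0.01% Tween 20, with an AMC peptide substrate. Fluorescence change (340/450 nm) over 15 min at room temperature, normalized to controls, fitted to 4-parameter Hill.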

A short description of experiment [3]: Confirmatory screen GU Rhodamine qHTS for Zika virus inhibitors qHTS (AID 1347157). Further: potency means the concentration at half of the fitted maximal effect; nearly all actives have a fitted effect of over 70% in size. To be noted: purified enzyme assay, Rhodamine110 substrate fluorescence, 15 min. A digest of the protocol:
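Buffer 10 mM Tris-HCl pH 8.0, 0.01% Tween 20. Unlinked protease 25 nM; compound preincubation 15 min, RT, protected from light. Substrate Rhod110, 1.5 microM; ~15% conversion in 15 min.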

A short description of experiment [4]: Confirmatory screen NINDS Rhodamine qHTS for Zika virus inhibitors (AID 1347161). Further: potency means the concentration at half of the fitted maximal effect; nearly all actives have a fitted effect of over 60% in size. A digest of the protocol: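 In 10 mM Tris-HCl pH 8.0 containing 0.01% Tween 20, linked NS2B-NS3 protease (25 nM final) is exposed to test compounds for 15 min. Cleavage of 1.5 microM Rhodamine110 substrate is tracked by fluorescence over 15 min.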
Experiment [5] relates to Zika virus NS2B-NS3 protease (linked). As to the kind of experiment: 384 well plate NINDS AMC confirmatory qHTS for Zika virus inhibitors (AID 1347163). Further: potency means the concentration at half of the fitted maximal effect; nearly all actives have a fitted effect of over 50% in size. A digest of the protocol: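 Enzyme (5, 30 or 60 nM final) first met test compounds for ~15 min. The AMC-tagged peptide Ac-VKTGKR-AMC followed at 30 microM. Fluorescence was then recorded at 25 min and scaled against no-enzyme and no-inhibitor wells.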

Experiment [6] has as its system Zika virus NS2B-NS3 protease (linked construct). As to the kind of experiment: 384 well plate NINDS Rhodamine confirmatory qHTS for Zika virus inhibitors (AID 1347164).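 Further: fluorescence from protease cleavage of Ac-LKRR-rhodamine 110 substrate; top concentration of the series differs between compounds; nearly all actives have a fitted effect of over 65% in size.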 A digest of the protocol:
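Linked NS2B-NS3 protease (final 5, 30 or 60 nM) preincubated ~15 minutes with compounds, then 10 microM Ac-LKRR-Rhodamine 110 added. Fluorescence (485/538 nm) read after 25 minutes at room temperature, normalized to no-enzyme and no-inhibitor controls.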

The test system of experiment [7] is Zika virus NS2B-NS3 protease (unlinked complex). As to the kind of experiment: Primary screen GU Rhodamine qHTS for Zika virus inhibitors: Unlinked NS2B-NS3 protease assay (AID 1347159). Further: nearly all actives have a fitted effect of over 60% in size. A digest of the protocol:
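In dose–response format, inhibition of unlinked protease (25 nM) was measured with 1.5 microM bis-peptide Rhodamine110 substrate. Aprotinin served as the intraplate control.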

The subject of experiment [8] is Zika virus NS2B-NS3 protease (linked construct). As to the kind of experiment: Primary screen NINDS Rhodamine qHTS for Zika virus inhibitors (AID 1347160). Further: nearly all actives have a fitted effect of over 55% in size. To be noted: outcome: dose series up to 57.1 µM unless noted. A digest of the protocol: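 Each compound, titrated, sat 15 min with 25 nM linked protease before 1.5 microM Rhodamine110 substrate went in. Fluorescence gain over the next 15 min, in pH 8.0 Tris with Tween 20, gave Hill-fitted curves.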

On to `CN(C)CCOC(c1ccccc1)c1ccccc1`, for which the Potency entry in experiment [1] and in experiment [2] was “inactive” each time.
On to `Cn1cnc2c1c(=O)[nH]c(=O)n2C`, for which the Potency result in experiment [1] and in experiment [2] was “inactive” each time.
On to `NCCc1cnc[nH]1`, for which the Potency entry in experiment [1] and in experiment [2] was “inactive” throughout.
On to `CC[N+](CC)(CC)CCOc1cccc(OCC[N+](CC)(CC)CC)c1OCC[N+](CC)(CC)CC`, for which the Potency entry in experiment [1] and in experiment [2] was “inactive” throughout.
For `CN1C2CCC1CC(OC(=O)C(CO)c1ccccc1)C2` (stereo not drawn), the Potency entry in experiment [1] and in experiment [2] was “inactive” each time.
For the compound `Cc1ccc(C(=O)Nc2ccc(S(=O)(=O)O)c3cc(S(=O)(=O)O)cc(S(=O)(=O)O)c23)cc1NC(=O)c1cccc(NC(=O)Nc2cccc(C(=O)Nc3cc(C(=O)Nc4ccc(S(=O)(=O)O)c5cc(S(=O)(=O)O)cc(S(=O)(=O)O)c45)ccc3C)c2)c1`, the Potency in experiment [1] is 16.8 µM (active); in experiment [2], 5.01 µM (active); in experiment [3], 2.82 µM (active) and 2 µM (active) and 2.24 µM (active); in experiment [4], 2.24 µM (active) and 2.51 µM (active); in experiment [5] it was 7.94 µM (active). Further, the Potency result in experiment [6] is “inactive”.
Regarding `CN1CCN(C2=Nc3cc(Cl)ccc3Nc3ccccc32)CC1`, the Potency result in experiment [1] and in experiment [2] was “inactive” in each case.
`Cc1cn([C@H]2C=C[C@@H](CO)O2)c(=O)[nH]c1=O`: the Potency result in experiment [2] is “inactive”.
As to `CCC1(C)CC(=O)NC1=O` (stereo not drawn), the Potency entry in experiment [1] and in experiment [2] was “inactive” throughout.
With `OCCN1CCN(CCCN2c3ccccc3Sc3ccc(C(F)(F)F)cc32)CC1`, the Potency result in experiment [1] and in experiment [2] was “inactive” throughout.
For the compound `CCOC(=O)C(C)(C)Oc1ccc(Cl)cc1`, the Potency entry in experiment [1] and in experiment [2] was “inactive” throughout.
For the compound `Nc1c2c(nc3ccccc13)CCCC2`, the Potency result in experiment [2] was “inactive”.
As for `COc1ccccc1OCC(O)CN1CCN(CC(=O)Nc2c(C)cccc2C)CC1` (stereo not drawn), the Potency result in experiment [1] and in experiment [2] was “inactive” throughout.
For the compound `COc1nc(C)nc(Cl)c1NC1=NCCN1`, the Potency entry in experiment [1] and in experiment [2] was “inactive” in each case.
Turning to `O=C(CCCN1CCC(O)(c2ccc(Cl)cc2)CC1)c1ccc(F)cc1`, the Potency result in experiment [1] and in experiment [2] was “inactive” in each case.
Consider `O=c1c(-c2ccc(O)cc2)coc2cc(O)cc(O)c12`, for which the Potency entry in experiment [1] and in experiment [2] was “inactive” throughout.
Turning to `CC1(CN2CCC(n3c(=O)[nH]c4ccccc43)CC2)OCc2ccccc2-n2cccc21` (stereo not drawn), the Potency entry in experiment [2] was “inactive”.
Regarding `Cc1cn([C@H]2C[C@H](N=[N+]=[N-])[C@@H](CO)O2)c(=O)[nH]c1=O`, the Potency result in experiment [2] was “inactive”.
For the compound `COc1ccccc1N1CCN(CC(O)COc2cccc3ccccc23)CC1` (stereo not drawn), in experiment [2], the Potency result was “inactive”.
Take `CN(CCOc1ccc(NS(C)(=O)=O)cc1)CCc1ccc(NS(C)(=O)=O)cc1`: the Potency entry in experiment [1] and in experiment [2] was “inactive” each time.
Take `NS(=O)(=O)c1cc2c(cc1Cl)NCNS2(=O)=O`: the Potency result in experiment [1] and in experiment [2] was “inactive” in each case.
Consider `COc1ccc(CCN(C)CCCC(C#N)(c2ccc(OC)c(OC)c2)C(C)C)cc1OC` (stereo not drawn), for which the Potency entry in experiment [1] and in experiment [2] was “inactive” in each case.
Take `CCCNCC(O)COc1ccccc1C(=O)CCc1ccccc1` (stereo not drawn): the Potency entry in experiment [1] and in experiment [2] was “inactive” throughout.
As to `CC12CC3CC(C)(C1)CC(N)(C3)C2`, the Potency entry in experiment [1] and in experiment [2] was “inactive” in each case.
As for `CN1CCN2c3ccccc3Cc3ccccc3C2C1` (stereo not drawn), the Potency result in experiment [1] and in experiment [2] was “inactive” each time.
For `CN1CCC(=C2c3ccccc3CC(=O)c3sccc32)CC1`, the Potency result in experiment [1] and in experiment [2] was “inactive” each time.
Turning to `C[C@@H]1CC(=O)NN=C1c1ccc(NN=C(C#N)C#N)cc1`, the Potency entry in experiment [2] was “inactive”.
For `CNCCCC12CCC(c3ccccc31)c1ccccc12`, the Potency entry in experiment [1], in experiment [2] and in experiment [7] was “inactive” throughout. The call in experiment [8] was inactive.
For `O=C(C1CCCCC1)N1CC(=O)N2CCc3ccccc3C2C1` (stereo not drawn), the Potency entry in experiment [1] and in experiment [2] was “inactive” in each case.
As for `COc1ccc2[nH]cc(CCNC(C)=O)c2c1`, in experiment [2], the Potency result was “inactive”. Moreover, the call in experiment [8] was inactive.
As for `Nc1ccn([C@H]2CC[C@@H](CO)O2)c(=O)n1`, the Potency entry in experiment [1] and in experiment [2] was “inactive” throughout.
As to `CN(C)C(=N)N=C(N)N`, in experiment [2], the Potency entry is “inactive”.
